# Out of some 400,000 compounds screened, about 5,500 (1.4%) were called active. Inconclusive results (about 9%) are left out. Calls follow the shape of the dose curve; as a rule, active = well fitted cell-killing curve with a large enough effect; inconclusive = small, poorly fitted or top-dose-only effect, or effect the other way; inactive = flat fitted curve, though single readings scatter. For the sample, actives were picked, then their nearest neighbours and some compounds at random.
# Experiment: qHTS assay for MDR1-selective chemotherapeutics: Primary screen using the parental adenocarcinoma cell KB-3-1; also: nearly all actives have a fitted effect of over 60% in size
# Conditions: KB-3-1 viability, CellTiter-Glo ATP luminescence, 72 h; series mostly up to 46.1 µM; activity change, negative = cytotoxic: at the top concentration
# Summary of the method: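 Screening of KB-3-1 cells (DMEM, 10% FBS, phenol-red free) ran from lowest to highest compound concentration; after 72 h at 37 °C viability was read luminescently and curves fitted.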
# % is scaled to controls: 0 for no effect and ±100 for the full control effect; potency is read from the fitted curve at half-maximal effect.
Structure (SMILES),Potency,"activity change, negative = cytotoxic"
COc1cccc(Cn2c(SCc3ccc(C(=O)N4CCC(C)CC4)cc3)nc3ccncc32)c1,–,3.38% (inactive)
CN(c1ccccc1)S(=O)(=O)c1ccc(NC(=O)COc2ccccc2)cc1,–,0% (inactive)
Cc1nc2sc(C(=O)c3ccccc3)c(N)c2c2c1CCCC2,23.1 µM (active),–
CC(NC(=O)CNC(=O)Cc1cccc2ccccc12)c1ccc(S(N)(=O)=O)cc1 (stereo unspecified),–,-31.1% (inactive)
COC(=O)Nc1nc2ccc(Sc3ccccc3)cc2[nH]1,1.46 µM (active),–
CC12CCC(C(=O)N(NC(=O)c3ccccc3O)C1=O)C2(C)C (stereo unspecified),16.4 µM (active),–
COc1ccc2sc(-c3ccc(S(C)(=O)=O)cc3)c(-c3ccc(C(N)=O)cc3)c2c1,–,-8.32% (inactive)
O=C(CC(O)(C(F)(F)F)C(F)(F)F)Nc1ccc(Cl)c(Cl)c1,5.17 µM (active),–
Cc1nc2ccc(S(=O)(=O)N(CC(=O)Nc3ccc(F)cc3)Cc3ccccc3)cc2s1,–,2.96% (inactive)
CNc1cncc(-c2cccc(C(=O)N3CCOCC3)c2)n1,–,0% (inactive)
Cc1ccc(S(=O)(=O)CCC(=O)OCC(=O)N(C)Cc2ccccc2)cc1,–,11% (inactive)
CCC(=O)N1CCc2cc(S(=O)(=O)NC(C(=O)Nc3ccc(C(C)=O)cc3)C(C)C)ccc21 (stereo unspecified),–,17.2% (inactive)
CC1CCCN(c2csc3ccc(F)cc3c2=O)C1 (stereo unspecified),–,0.746% (inactive)
CCOc1ccc(C(=O)c2cn(Cc3ccc(F)cc3)c3ccc(F)cc3c2=O)cc1,–,10.5% (inactive)
O=C(c1ccco1)N(Cc1cccs1)c1ccc(O)cc1,–,3.03% (inactive)
Nc1ncnc2nnsc12,–,44% (inactive)
CC1CCCCN1S(=O)(=O)c1ccc(S(=O)(=O)N(CC(=O)Nc2ccccc2)Cc2cccs2)cc1 (stereo unspecified),–,-1.56% (inactive)
CC(NC(=O)c1ccccc1SCC(=O)N1CCCC1)c1ccccc1 (stereo unspecified),–,-7.79% (inactive)
NC(=O)Nc1ccc(/C=C/c2ccnc3ccccc23)cc1,–,-7.08% (inactive)
O=C(Nc1nc(-c2ccc3c(c2)OCO3)cs1)c1ccncc1,2.91 µM (active),–
COc1ccc(CCN2C(=O)N(c3cccc(OC)c3)C(=O)C2CC(=O)Nc2ccccc2)cc1 (stereo unspecified),–,0% (inactive)
COc1ccc(CNc2nc(-c3ccc(Cl)cc3)cc(C(F)(F)F)n2)cc1,–,2.34% (inactive)
COc1cc2c(cc1OC)CN(C(=O)c1cc(=O)c3ccccc3o1)CC2,2.91 µM (active),–
CC1(C)Cc2ccccc2-c2c[nH]c(=O)n21,–,6.54% (inactive)
COC(=O)c1ccc(S(=O)(=O)N2CCc3ccccc3C2)cc1,–,2.98% (inactive)
CCc1ccc(NC(=O)CN2CCSc3ccc(S(=O)(=O)N4CCCC4)cc32)cc1,16.4 µM (active),–

Structure (SMILES),Potency,"activity change, negative = cytotoxic"
Oc1ccccc1-c1nc(/C=C/c2ccc(F)cc2)no1,–,-0.486% (inactive)
Cc1nn(-c2ccccc2)c(C)c1NC(=O)COc1ccc(Cl)cc1Cl,5.17 µM (active),–
COc1cccc(CNC(=O)C(=O)NCC(c2cccs2)S(=O)(=O)c2ccccc2)c1 (stereo unspecified),–,-21% (inactive)
COC(=O)C1C(=O)NCC1c1ccc(C)cc1 (stereo unspecified),–,16.2% (inactive)
COc1cc2c(-c3ccc4c(c3)OCO4)c(-c3ccsc3)oc(=O)c2cc1OC,–,-11.2% (inactive)
COc1ccc2c(c1)c(N1CCCC1=O)c(C(=O)Nc1ccc(OC)c(Cl)c1)n2C,–,-21.1% (inactive)
COc1cc2ccccc2cc1C(=O)Nc1cccc(-c2nc3ccccc3o2)c1,–,-28.8% (inactive)
CC(=O)Nc1cccc(-c2ccnc3c2CC(C)(C(=O)NCc2ccco2)O3)c1 (stereo unspecified),–,-6.09% (inactive)
Cc1cc(C)n2ncc(C(=O)Nc3cccc(C#N)c3)c2n1,–,0% [at 9.22 µM] (inactive)
Cc1cc(NC(=O)c2cccc(Cl)c2)ccc1-c1cc2ccccc2oc1=O,–,-2.7% (inactive)
CC1(Cc2ccccc2C#N)C(=O)Nc2ccc(-c3ccc4[nH]ccc4c3)cc21 (stereo unspecified),6.51 µM (active),–
CCN(CC)S(=O)(=O)c1ccc(NC(=O)c2cnc(C)cn2)cc1,–,17.5% (inactive)
CCOCCn1ccc2c(OCC(=O)NCc3ccc(C)cc3)cccc2c1=O,–,7.56% (inactive)
CC(C)(C)c1cc(C(=O)NN)n(Cc2ccc(Cl)cc2Cl)n1,–,4.9% (inactive)
O=C(Nc1ccc(OC(F)(F)F)cc1)c1cc2c(=O)n3ccccc3nc2s1,–,7% (inactive)
CCCCOc1ccc(C(=O)Nc2cccc(-c3nc4ccccc4o3)c2C)cc1,–,2.3% (inactive)
O=C(NCc1ccccc1)C(=O)NCC(c1ccco1)S(=O)(=O)c1ccc(Cl)cc1 (stereo unspecified),–,-21.5% (inactive)
Cc1ccc(S(=O)(=O)c2nc(-c3cccs3)oc2N2CCCCC2)cc1,–,2.36% (inactive)
CCN1/C(=C/c2ccc3ccc(C)cc3[n+]2CC)Sc2ccccc21,2.59 µM (active),–
O=C1/C(=C\c2ccc([N+](=O)[O-])cc2)CS(=O)(=O)C/C1=C/c1ccc([N+](=O)[O-])cc1,1.46 µM (active),–
CCn1cc2nc(SCc3cccc(F)c3)n(CCc3ccccc3)c(=O)c2n1,–,-0.543% (inactive)
Cc1ccc(C(=O)Nc2cc3c(cc2N2CCCC2)n(C)c(=O)c(=O)n3C)cc1,–,6.25% (inactive)
CCC(C)(C)c1ccc(OCC(=O)N(C)C)c(C(C)(C)CC)c1,16.4 µM (active),–
COc1ccc(C)cc1NC(=O)CCS(=O)(=O)c1cccc2nonc12,–,6.36% (inactive)
CCCCOc1ccc(NC(=O)c2cc3c(n(-c4ccc(Cl)cc4)c2=O)CCCC3=O)cc1,–,-11.6% (inactive)

# Source: PubChem BioAssay AID1347075 (National Center for Advancing Translational Sciences (NCATS), 2019)
